Hits are enriched below; roughly 11% of the tested compounds scored in any of these assays.
G9a inh – blocks human histone lysine methyltransferase G9a. G9a H3K9 monomethylation, AlphaScreen, 2 h. hit rate 8.8% among 350,000. Potency, µM (highest dose often 102 µM), for the others: at the highest dose activity, negative = inhibition, most hits filed as inhibitors; also: % is scaled to controls: 0 for no effect and ±100 for the full control effect; nearly all actives have a fitted effect of over 75% in size
Target sequence (Q96KQ7 913-1193 limits assumed): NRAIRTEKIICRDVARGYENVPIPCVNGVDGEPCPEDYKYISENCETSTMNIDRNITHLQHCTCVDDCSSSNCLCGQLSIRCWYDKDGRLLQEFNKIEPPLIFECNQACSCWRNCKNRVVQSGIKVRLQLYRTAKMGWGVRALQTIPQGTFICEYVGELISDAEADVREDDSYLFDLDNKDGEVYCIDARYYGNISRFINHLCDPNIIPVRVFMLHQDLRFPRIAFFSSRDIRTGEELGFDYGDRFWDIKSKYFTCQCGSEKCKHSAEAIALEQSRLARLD
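Methyltransferase reactions run at room temperature for 2 h (20 nM enzyme, 500 nM biotin-H3K9 peptide, 20 uM SAM) after a 15 min compound preincubation; product detected by AlphaScreen beads and anti-H3K9me1 antibody.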
HP1b chromo inh – HP1-beta chromodomain-methylated histone interaction inhibition; hit rate 0.56% among 390,000; P83916; AID 540317; AlphaScreen HP1-beta / biotin-H3K9me3 peptide binding; Potency, µM (series often up to 114 µM), inactives show top-dose activity change, negative = inhibition, usual class: inhibitors; also: nearly all actives have a fitted effect of over 70% in size
Target sequence (P83916 whole entry, looked up): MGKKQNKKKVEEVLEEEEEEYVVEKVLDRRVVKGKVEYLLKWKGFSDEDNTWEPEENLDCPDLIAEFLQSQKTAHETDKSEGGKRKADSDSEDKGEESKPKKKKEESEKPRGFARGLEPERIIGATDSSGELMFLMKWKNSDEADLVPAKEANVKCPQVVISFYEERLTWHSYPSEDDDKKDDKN
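Compound inhibition of the preformed complex between 50 nM HP1-beta and 50 nM biotinylated H3K9me3 peptide was read by AlphaScreen. Buffer was PBS pH 7.4 with 0.01% Tween-20. Incubations ran 30 min at room temperature, with 10 ug/mL donor/acceptor beads.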
PLK1 PBD block – PLK1 (human) polo-box domain binding inhibition; P53350; Plk1 PBD binding of FITC phosphopeptide, fluorescence polarization; Potency, µM, inactives show max response, negative = inhibition, hits mostly inhibitors; hit rate 2.8% among 360,000; AID 720504; also: series mostly up to about 57 µM; % is scaled to controls: 0 for no effect and ±100 for the full control effect; nearly all actives have a fitted effect of over 65% in size
BAZ2B inh – inhibitors of human BAZ2B bromodomain. AlphaScreen BAZ2B-H3K14Ac peptide displacement. Potency, µM (highest dose often 114 µM), inactives show at the highest dose activity change, negative = inhibition, most hits filed as inhibitors. hit rate 4.4% among 360,000. AID 504333; also: % is scaled to controls: 0 for no effect and ±100 for the full control effect; nearly all actives have a fitted effect of over 60% in size
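Inhibition is scored as reduced AlphaScreen emission. The BAZ2B/b-H3(5-23)K14Ac complex (50 nM each) in PBS pH 7.4, 0.01% Tween-20 meets compound (up to 110 uM) for 30 min at RT before bead addition.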
JMJD2A Tudor – inhibitors of human JMJD2A Tudor domain; hit rate 4.4% among 390,000; O75164; AID 504339; Potency, µM (top dose mostly 114 µM), for the others: at the top dose activity change, negative = inhibition, actives largely listed as inhibitors; AlphaScreen JMJD2A-Tudor / H3K4me3 peptide binding; also: % is scaled to controls: 0 for no effect and ±100 for the full control effect; nearly all actives have a fitted effect of over 50% in size
VDR inh – blocks the human vitamin D receptor; P11473; VDR-SRC2-3 peptide fluorescence polarization, 2 h; Potency, µM, for inactives: max response, negative = inhibition, hits mostly inhibitors; hit rate 0.93% among 400,000; AID 504847; also: % is scaled to controls: 0 for no effect and ±100 for the full control effect
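Compounds are added to VDR with labelled SRC2-3 coactivator peptide and held 2 h at room temperature. Inhibition of the VDR–peptide interaction is then read as a change in fluorescence polarization.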
Numbers without * were called inactive; ? = inconclusive; nt = no result given; [ ] = dose if it differs, or a comment. Calls follow the shape of the dose curve; as a rule, active = well fitted curve in the direction sought with a large enough effect; inconclusive = small, poorly fitted or top-dose-only effect, or another doubt; inactive = no such curve, though single readings can be large; an effect the other way counts as inactive or inconclusive. Potency is read from the fitted curve at half-maximal effect.

SMILES	G9a inh	HP1b chromo inh	PLK1 PBD block	BAZ2B inh	JMJD2A Tudor	VDR inh
CC(=O)Nc1ccc(CN2CCc3c([nH]c4ccccc34)C2c2ccccn2)cc1 (stereo not drawn)	?	-9%	-10%	?	?	0%
COc1ccc(C2CC(=O)c3cc(-c4nc(-c5ccc(C)cc5)cs4)c(=O)[nH]c3C2)cc1 (stereo not drawn)	1.8µM*	44%	nt	?	1%	6%
Cc1ccc(-n2ncc3c(NCCC4=CCCCC4)ncnc32)cc1C	-35%[59 µM]	28%	nt	3%	9%	13%
N#C/C(=C/c1cccn1-c1cccc(C(=O)O)c1)c1ccc(Cl)cc1	?	?	30µM*	45µM*	8.9µM*	?
CC(C)NCCOCCOc1ccccc1F	4.5µM*	?	-7%	50µM*	1.8µM*	-3%
COc1ccc(S(=O)(=O)Nc2ccc(N3CCOCC3)cc2)cc1[N+](=O)[O-]	45µM*	33%	-7%	-30%	-15%	-19%
O=C(Nc1ccc2snnc2c1)N1CCCCC1	-36%	24%	-14%	-3%	-20%	-16%
COc1ccc2nc(C)cc(Sc3nc4ccccc4s3)c2c1	14µM*	34%	24µM*	19%	79µM*	?
CCCc1cc(=O)oc2c(CN3CCCC3)c(O)ccc12	22%	35%	0%	4%	5%	0%
O=C(NCCCn1ccnc1)c1cn(-c2ccccc2)nc1-c1ccccc1	-2%[59 µM]	33%	0%	?	-21%	-10%
Fc1ccccc1C1CC(c2ccco2)=Nc2ccccc2S1 (stereo not drawn)	5%[12.7 µM]	-11%	-13%	?	?	79µM*
O=C(/C=C/c1ccco1)Nc1cc(Cl)ccc1C(=O)O	8.9µM*	-6%	?	?	?	?
Cc1cc(C(=O)NCc2ccc(C(=O)O)o2)c(C)o1	?	?	-16%	56µM*	22µM*	9%
COCCNc1nc(NCCCN2CCCC2=O)c2sccc2n1	nt	nt	-2%	nt	nt	nt
O=C(c1ccccc1)C1C(=O)c2ccccc2C1=O	-13%[2.33 µM]	32%	-17%	-35%	-24%	-3%
S=c1[nH]nc(-c2ccncc2)n1CC1CCCO1 (stereo not drawn)	?	-10%	-10%	-8%	45µM*	3%
Cc1nc(=O)c(-c2ccccc2)c(C)n1-c1cccc(C(=O)O)c1	-17%	49%	-16%	9%	-11%[11.4 µM]	-7%
CCOc1cc(CNc2ccc(O)cc2)cc(Cl)c1OCc1ccccc1	?	35µM*	nt	28µM*	45µM*	-6%
CCOC(=O)CNC(=O)CSc1ncnc2c1cnn2-c1ccc(Cl)cc1	4%[59 µM]	-10%	24µM*	nt	?	-7%
Cc1ccc(C)c(OCC(=O)Nc2ccc(N3CCOCC3)cc2)c1	32µM*	-16%	-27%	?	?	13%
Nc1ccc(C(=O)n2c3ccccc3c3ccccc32)cc1	8.9µM*	25%	-21%	-2%	-21%	-10%
CC1=C(C(=O)Nc2ccc(C(=O)NC(C)c3ccccc3)cc2)SCCO1 (stereo not drawn)	-7%	24%	2%	-35%	-22%	8%
O=C(CC1(CC(=O)N2CCOCC2)CCCC1)Nc1ccccc1	-11%[12.7 µM]	1%	3%	-2%	-18%	-1%
Cc1ccc(-c2csc3nc(SCC(=O)Nc4ccc(Cl)c(C(=O)O)c4)[nH]c(=O)c23)cc1	28µM*	0%[57 µM]	?	?	-28%	-21%
C[C@H](NC(=O)C1(c2ccccc2)CCN(C(=O)[C@H]2CSCN2C(=O)OC(C)(C)C)CC1)C(=O)O	-28%	26%	-6%	3%	?	11%
CC1(C)O[C@H]2[C@@H](O1)[C@@H](C(=O)Nc1ccccc1O)O[C@@H]1OC(C)(C)O[C@@H]12	1µM*	44%	nt	2%	1%	7%
CC[C@H](C)/C=C/C1=CC2=C(Cl)C(=O)[C@@]3(C)OC(=O)C(C(=O)[C@H](C)[C@@H](C)O)=C3C2=CO1	nt	?	6µM*	nt	56µM*	?
CCOC(=O)Cc1c(C)nc2c(-c3ccc(Cl)cc3)c(C(F)(F)F)nn2c1C	307%[59 µM]	250%	nt	203%	170%	10%

Assay outcomes from PubChem BioAssay.
